Measurements reported in PubChem BioAssay (NCI).
This is part of a sample that, as a whole, favours compounds with a hit. Of some 83,000 tested, about 20% had one in any assay.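 Negative percent growth values reflect cell death: -40 means 40% of the cells present at the start died, and -100 means all died.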 Values without a mark were called inactive. Activity calls are given as the source filed them. How the source made its calls: active means growth percent below 10; inactive means the rest.

system: HL-60(TB) leukemia; assay: NCI-60 one-dose screen, 48 h (100 = growth as untreated, 0 = no growth, -100 = all killed); conditions: 10 µM unless noted

Row | Compound | growth
1 | CC(O)CNC(Cc1ccccc1)c1ccc2c(c1)OCO2 (stereo not given) | 96.3%
2 | CCOC(=O)c1cc(C(=O)c2cc(OC)cc(OC)c2)n2ccccc12 | -13.9% (active)
3 | O=C(/C=C/c1cccc(Cl)c1Cl)Nc1ncc(Cc2ccccc2Cl)s1 | -3.06% (active)
4 | O=c1[nH]c(=O)n(C2CC(O)C(CO)O2)cc1CO (stereo not given) | 107%
5 | CC1OC(n2c3ccccc3c3c4c(c5c6ccccc6[nH]c5c32)C(=O)N(CCN[C@H]2CCC[C@@H]2N)C4=O)CC(O)C1O (stereo not given in full) | 54.3%
6 | CCCCC/C=C/CCC(=O)N[C@H]1[C@H](Oc2c3cc4cc2Oc2ccc(cc2Cl)[C@@H](O[C@@H]2O[C@H](CO)[C@@H](O)[C@H](O)[C@H]2NC(C)=O)[C@@H]2NC(=O)[C@H](NC(=O)[C@@H]4NC(=O)[C@H]4NC(=O)[C@@H](Cc5ccc(c(Cl)c5)O3)NC(=O)[C@@H](N)c3ccc(O)c(c3)Oc3cc(O)cc4c3)c3ccc(O)c(c3)-c3c(O[C@H]4O[C@H](CO)[C@@H](O)[C@H](O)[C@@H]4O)cc(O)cc3[C@H](C(=O)O)NC2=O)O[C@H](CO)[C@H](O)[C@@H]1O | 105%
7 | COc1cccc(-c2nn(-c3ccccc3)cc2-c2ccnc(N3CCOCC3)c2)c1 | 44.9%
8 | Cc1ccc2c(c1)C(=O)/C(=C/c1ccc(OCC(=O)c3ccccc3)cc1)O2 | 69.9%
9 | O=C(O)/C=C/C(=O)NCc1ccccc1 | 105%
10 | CC/C(=C\c1ccc(N(C)C)cc1)c1ccncc1 | 29.5%
11 | COC(=O)[C@]12CC[C@@H](C)[C@H](C)[C@@H]1C1=CC[C@@H]3[C@@]4(C)C(C=O)=C[C@@](C)(COC(=O)/C=C/c5ccccc5)[C@@H]4[C@H](O)C[C@@]3(C)[C@]1(C)CC2 | -13% (active)
12 | O=C(Nc1ccc(Br)cc1F)c1cc(I)ccc1O | -33.3% (active)
13 | O=C(Nc1ccc2c(c1)C(=O)c1ccccc1-2)c1ccccc1 | 101%
14 | Clc1ccccc1Nc1ccc2nnc(-c3ccncc3)n2n1 | 75.8%
15 | CCn1c2ccccc2c2ccc(C(C)=O)cc21 | 118%
16 | COc1ccc2c(c1)O/C(=C\c1ccc([N+](=O)[O-])s1)C2=O | 7.46% (active)
17 | COc1ccc2nc(-c3ccc(OC)c(OC)c3)cc(-c3nnc(SCC(=O)Nc4ccc(/C(C)=N\O)cc4)n3-c3ccccc3)c2c1 | 26.3%
18 | Clc1ccc2c(NCCN3CCN(c4ccnc(N5CCCC5)n4)CC3)ccnc2c1 | 37.4%

Row | Compound | growth
19 | NC(=O)Nc1ccc2ncnc(Nc3cccc(O)c3)c2c1 | 105%
20 | NC(=S)N1N=C(c2ccc(Cl)cc2)CC1c1cc2ccccc2[nH]c1=O (stereo not given) | 75.1%
21 | CCc1nc2cc(F)c(/C=C/C(=O)NO)cc2c(=O)n1CCc1ccccc1 | 0.13% (active)
22 | CN(C)CC1(C)Cc2ccsc2C1O (stereo not given) | 93%
23 | Clc1ccc(OCc2nc(-c3ccccc3)n[nH]2)c(Cl)c1 | 94.9%
24 | COc1ccc(C2CC(c3cccs3)=NN2c2ccc(S(N)(=O)=O)cc2)cc1 (stereo not given) | 73.7%
25 | CCN(CC)CCCC(C)Nc1ccnc2ccc(Oc3ccccc3)cc12 (stereo not given) | 72.6%
26 | COc1ccc(-c2ccc(-c3ccc(C(=N)N)cc3)s2)cc1Cl | -48.8% (active)
27 | O=C1Nc2c(ccc(Cl)c2Cl)/C1=C/c1ccc(O)cc1 | 76.9%
28 | Clc1ccc(-c2nc(NCCc3ccccc3)nc3c(NCCc4ccccc4)cnn23)cc1 | 88.8%
29 | Cn1ccnc1C(=O)/C=C/c1ccc(C(=O)Nc2c(F)c(F)c(F)c(F)c2F)cc1 | -22.4% (active)
30 | CCCCCCCCOC(=O)c1c(C)[nH]c(/C=C2\N=C(c3ccc[nH]3)C=C2OC)c1C | 4.96% (active)
31 | CCCCNc1nnc2n(Cc3ccccc3)c(=O)c3c4c(sc3n12)CCCC4 | 90.5%
32 | O=C1c2cccc3cccc(c23)C(=O)N1N1C(=O)c2cccc3c(N4CCNCC4)ccc(c23)C1=O | 64.7%
33 | COc1cc(/C=N\NC(=O)CN2CCN(c3cc4c(cc3F)c(=O)c(C(=O)N/N=C/c3cc(OC)c(OC)c(OC)c3)cn4C3CC3)CC2)cc(OC)c1OC | -10.2% (active)
34 | CCCCCCCCCCCCCCCCCCOc1cccc(CC(=O)OCC[N+](CC)(CC)CC)c1 | 9.38% (active)
35 | Cc1ccc(S(=O)(=O)NCCNc2nccc(-c3c(-c4cccc(N)c4)nc4sccn34)n2)cc1 | 110%
